The list is not random: actives were taken first. Their share in the collection is about 2.4%.
Pol eta inh: blocks human DNA polymerase eta activity | Q9Y253 | AID 588591 | actives 1.2% (n = 390,000) | recombinant Pol eta, fluorescent DNA replication assay | Potency, µM (doses to about 114 µM), most hits filed as inhibitors
Target sequence (Q9Y253 whole entry, looked up): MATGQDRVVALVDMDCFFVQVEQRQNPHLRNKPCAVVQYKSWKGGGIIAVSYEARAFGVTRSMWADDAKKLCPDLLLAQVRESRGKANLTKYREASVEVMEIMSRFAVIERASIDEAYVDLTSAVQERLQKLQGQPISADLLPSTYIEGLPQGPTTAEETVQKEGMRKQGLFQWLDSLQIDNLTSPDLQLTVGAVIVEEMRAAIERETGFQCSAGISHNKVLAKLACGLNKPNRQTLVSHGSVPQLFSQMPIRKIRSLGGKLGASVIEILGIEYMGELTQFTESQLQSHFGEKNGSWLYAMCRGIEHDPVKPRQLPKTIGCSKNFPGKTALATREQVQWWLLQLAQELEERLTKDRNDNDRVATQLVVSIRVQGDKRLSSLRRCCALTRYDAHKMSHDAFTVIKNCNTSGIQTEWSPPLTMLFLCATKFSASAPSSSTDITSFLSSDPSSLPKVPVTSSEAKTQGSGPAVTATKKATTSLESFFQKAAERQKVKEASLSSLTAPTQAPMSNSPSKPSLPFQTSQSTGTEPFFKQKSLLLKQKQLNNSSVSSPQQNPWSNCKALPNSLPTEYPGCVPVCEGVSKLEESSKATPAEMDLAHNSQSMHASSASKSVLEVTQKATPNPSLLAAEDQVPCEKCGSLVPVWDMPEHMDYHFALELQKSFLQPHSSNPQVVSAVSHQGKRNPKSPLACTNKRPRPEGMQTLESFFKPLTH
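Fluorescent replication assay: 50 nM final substrate added after a 15 min room-temperature compound preincubation with 10 nM enzyme. Signal taken at 0 min and again at 10 min.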
POLB inh: inhibitors of human DNA polymerase beta; Pol beta primer extension/strand displacement, fluorescence kinetic; AID 485314; Potency, µM (highest dose often 114 µM), usual class: inhibitors; actives 1.3% (n = 340,000); P06746
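Kinetic readout of DNA synthesis with strand displacement by Pol beta. Compound and 10 nM enzyme sit 15 min at room temperature; 50 nM substrate starts the reaction, read immediately and at 10 min.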
Pol iota inh: DNA polymerase iota (human) inhibition; actives 1% (n = 390,000); Potency, µM (highest dose often 115 µM), usual class: inhibitors; AID 588590; Pol iota fluorescent replication assay, 10 min
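Fluorescent replication assay read twice, at 0 min and 10 min after adding 50 nM (final) substrate. Enzyme (10 nM) and compounds were first incubated 15 min at room temperature; enzyme-free buffer wells were negative controls.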
TDP1 block: TDP1 (human) enzyme inhibition; recombinant TDP1, AlphaScreen DNA substrate cleavage; Potency, µM (series often up to 130 µM), most hits filed as inhibitors; actives 0.28% (n = 350,000); also: nearly all actives have a fitted effect of over 40% in size
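AlphaScreen read-out: signal falls as enzyme removes the 3' tyrosine-FITC from a 5'-biotinylated DNA oligo (15 nM, 5 min, RT). Enzyme was E. coli-made recombinant Tdp1 at 1 nM, exposed to compound for 15 min beforehand; beads 10 ug/ml, 10 min.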
POLK inh: inhibitors of human DNA polymerase kappa. purified Pol kappa, fluorescent DNA synthesis assay, 10 min. actives 0.53% (n = 400,000). Potency, µM (top dose mostly 107 µM), most hits filed as inhibitors
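Readout: fluorescence, taken kinetically at 0 and 10 min. Conditions: 10 nM Pol kappa, 15 min RT compound preincubation, 50 nM substrate final. Controls: enzyme-free buffer wells.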
PGK validate: validation of Trypanosoma brucei phosphoglycerate kinase inhibitors | AID 686980 | actives 79% (n = 500) | TbPGK coupled GAPDH assay, Kinase-Glo luminescence | shares compounds with POLK inh | Potency, µM (doses to about 57.5 µM), most hits filed as inhibitors; also: nearly all actives have a fitted effect of over 65% in size
Pol iota confirm: Confirm cherry-picked inhibitors of human polymerase iota; shares compounds with POLK inh; Pol iota primer extension, TAMRA/BHQ fluorescence; Potency, µM, hits mostly inhibitors; actives 77% (n = 1,500); AID 720496
Large screens that a line does not name were inactive (follow-up assays come after a bar, where shown). Calls follow the shape of the dose curve; as a rule, active = well fitted curve in the direction sought with a large enough effect; inconclusive = small, poorly fitted or top-dose-only effect, or another doubt; inactive = no such curve, though single readings can be large; an effect the other way counts as inactive or inconclusive.

CN(C)c1ccc(N/C=C/C(=O)c2ccco2)cc1	POLB inh inconclusive, Pol iota inh inconclusive | PGK validate 10µM
CCn1c(CN2CCCCC2)nc2cc(NC(=O)COc3ccc(C(C)(C)C)cc3)ccc21	none
CC(C)(C)OC(=O)NC(Cc1ccccc1)C(=O)NC1COC2CC(n3cc(F)c(=O)[nH]c3=O)OC12 (stereo not drawn)	none (no result: Pol eta inh, POLB inh)
O=C(O)C1Nc2ccc(Br)cc2C2C=CCC12 (stereo not drawn)	Pol eta inh 3.2µM, POLB inh 1.6µM, Pol iota inh inconclusive, POLK inh 10µM (no result: TDP1 block) | PGK validate 18µM
Cc1ccsc1/C=N/Nc1nc(=O)[nH]nc1C	none | PGK validate 18.3µM
c1ccc(-c2noc(-c3ccc4c(c3)OCO4)n2)nc1	POLB inh inconclusive | PGK validate 5.8µM
Cc1ccc2nc(-c3ccccc3)cn2c1	none | PGK validate 11.6µM
COc1ccc(C(=O)CC(=O)c2ccc(F)cc2)cc1	none (no result: POLB inh, TDP1 block)
Cc1ccc(NC2=C/C(=N\S(=O)(=O)c3cccs3)c3ccccc3C2=O)c(C)c1	Pol iota inh inconclusive
O=C1C2C3C=CC(CC3)C2C(=O)N1c1nccs1 (stereo not drawn)	Pol eta inh inconclusive, POLB inh 22µM, Pol iota inh 16µM, TDP1 block 10µM, POLK inh 18µM | Pol iota confirm 75
C[C@@]12C=Cc3occc3[C@H]1CC[C@@]13C[C@@H](CC[C@H]12)[C@@](O)(CO)C3	none (no result: Pol eta inh, POLB inh, Pol iota inh)
COc1ccc(-n2nc(C(=O)Nc3ccc(OC)c(OC)c3)c3c4ccccc4n(C)c3c2=O)cc1	Pol eta inh inconclusive, Pol iota inh inconclusive | Pol iota confirm 4.7
Cc1ccsc1CN(C(=O)c1ccc(Br)cc1)C1CCS(=O)(=O)C1 (stereo not drawn)	none (no result: Pol eta inh)
Cc1ccc(-c2cc3c(nn2)-c2ccccc2C3=O)cc1	Pol eta inh inconclusive | PGK validate 5.8µM
c1ccc(-c2cn3c(n2)-c2ccccc2C3)cc1	Pol eta inh inconclusive | PGK validate 15µM
COC(=O)c1ccc(CSc2c(C(C)C)cnc3c2c(=O)n(C)c(=O)n3C)cc1	none
Cc1cccc(CN2CCN(CCCc3ccccc3)CC2)c1	none (no result: Pol eta inh, Pol iota inh, POLK inh)
O=C(CNC(=O)c1ccc([N+](=O)[O-])cc1)OC(C(=O)Nc1cc(C(F)(F)F)ccc1Cl)c1ccccc1 (stereo not drawn)	none (no result: Pol eta inh, POLB inh, Pol iota inh, POLK inh)
COc1ccc(/C=C/C(=O)NC(=S)Nc2ccc(S(=O)(=O)Nc3cc(OC)ncn3)cc2)cc1	Pol iota inh inconclusive (no result: TDP1 block)
COc1cc2c(NC3CCN(C)CC3)nc(N3CCCCC3)nc2cc1OCCOCCN1CCCC1	Pol iota inh inconclusive (no result: Pol eta inh, POLB inh, TDP1 block)
O=C(CCCN1C(=O)/C(=C\c2ccccc2)SC1=S)Nc1ccc(C(=O)O)cc1	Pol eta inh inconclusive, Pol iota inh inconclusive
CC(=O)c1cnc2c(-c3ccc(Cl)cc3)cnn2c1C	none
Cc1ccccc1C(=O)O/N=C(\N)c1ccccc1	none (no result: TDP1 block) | PGK validate 15µM
N/C(=N\OC(=O)c1ccccc1Cl)c1ccccn1	none | PGK validate 16.3µM
Cc1cccc(NC(=O)CSc2nc(C3CC3)nc3ccccc23)c1	Pol eta inh 40µM, POLB inh 22µM, Pol iota inh 22µM | Pol iota confirm 67
COc1cc(OC)cc(C(=O)NNC(=O)c2ccccn2)c1	none
Cc1ccc(S(=O)(=O)NN2C(=O)/C(=C/c3cccn3C)SC2=S)cc1	POLB inh inconclusive (no result: Pol eta inh, Pol iota inh, POLK inh)
C=CCSc1nnc(NC(=O)C2CC(=O)N(c3ccc4c(c3)OCCO4)C2)s1 (stereo not drawn)	none (no result: POLB inh)
CCCC(=O)NC1=C(Cl)C(=O)c2ccccc2C1=O	Pol eta inh inconclusive, Pol iota inh 6.31µM (no result: POLB inh, TDP1 block) | Pol iota confirm 67
CCN(CC)CCNC(=O)c1sc2nc(C)cc(C)c2c1-n1cccc1	none
NNc1ccc([N+](=O)[O-])c2[nH][nH]c(=O)c12	Pol eta inh 2µM (no result: POLB inh, Pol iota inh, TDP1 block, POLK inh) | PGK validate 2.6µM
O=C(COC(=O)COc1ccccc1)Nc1cccc([N+](=O)[O-])c1	none
Cc1ccccc1/C=C\c1nc2ccccc2c(=O)[nH]1	Pol eta inh inconclusive, POLB inh 25.1µM, Pol iota inh inconclusive | Pol iota confirm inconclusive
CCn1c(SCC(=O)c2ccc(O)c(O)c2)nnc1-c1ccccc1	Pol eta inh inconclusive, POLB inh inconclusive, Pol iota inh inconclusive, POLK inh inconclusive
Cc1cc(C)c2nc(C)cc(N/N=C/c3ccc(O)cc3)c2c1	Pol eta inh 32µM, POLB inh 25µM, Pol iota inh inconclusive, POLK inh inconclusive (no result: TDP1 block) | Pol iota confirm inconclusive
COC(=O)c1ccc([C@@H]2Nc3c(cccc3C(F)(F)F)[C@@H]3C=CC[C@@H]32)cc1	POLB inh inconclusive (no result: TDP1 block)
O=C1c2ccc(Oc3cccc([N+](=O)[O-])c3)cc2C(=O)N1c1ccccn1	none
CNCc1ccccc1Sc1ccc(O)c(O)c1	POLB inh inconclusive, Pol iota inh 28µM, POLK inh 79µM (no result: TDP1 block) | Pol iota confirm 75
c1ccc(-c2noc(-c3ccncc3)n2)nc1	none | PGK validate 18µM
CCOc1ccc(/C=C2\SC(=S)N(CCC(=O)Nc3ccc(C(=O)O)cc3)C2=O)cc1	Pol eta inh inconclusive (no result: TDP1 block)
Cc1nc(-c2ccc(F)cc2)sc1CCNC(=O)c1ccco1	none
O=C(O)C1Nc2c(O)cccc2C2C=CCC12 (stereo not drawn)	Pol eta inh 1.3µM, POLB inh 1.6µM, Pol iota inh inconclusive, POLK inh 10µM (no result: TDP1 block) | PGK validate 3.3µM
Oc1ccc(/C=N/Nc2nccnc2Cl)cc1	none | PGK validate 9.19µM
O=C1NC(=S)S/C1=C\c1cccc([N+](=O)[O-])c1	Pol eta inh inconclusive, Pol iota inh inconclusive (no result: POLB inh, TDP1 block)
O=C(N/N=C/C=C/c1ccccc1[N+](=O)[O-])c1ccncc1	none
COC(=O)c1nn(-c2ccc3c(c2)CCN3C(C)=O)cc1O	none | PGK validate 20.6µM
O=C(N/N=C/C=C\c1ccccc1[N+](=O)[O-])c1cc(-c2ccc3ccccc3c2)n[nH]1	Pol eta inh inconclusive, POLB inh 17.8µM, Pol iota inh inconclusive (no result: TDP1 block) | Pol iota confirm 37.7
CC#CCN1c2ccccc2[C@]23C[C@@H](C(=O)OC)N(S(=O)(=O)c4ccc(C#N)cc4)C2=NC(C(=O)OC)=C(C(=O)OC)[C@H]13	none (no result: Pol eta inh, POLB inh, Pol iota inh, POLK inh)
O=C(O)CCC(=O)Nc1sc2c(c1C(=O)Nc1cccc3ccccc13)CCCCC2	Pol iota inh inconclusive
N/C(=N\OC(=O)c1ccc(Cl)cc1)c1ccccn1	none | PGK validate 14.6µM
COCCn1c(C)cc(C2=NNC(=NC3CC3)SC2)c1C	none | PGK validate 16µM
COc1ccc(C(=O)O/N=C(\N)c2ccccn2)cc1	none (no result: TDP1 block) | PGK validate 5.17µM
Cc1ccc2cc(N)ccc2n1	POLB inh inconclusive

High-throughput results: PubChem BioAssay, National Center for Advancing Translational Sciences (NCATS)
